From PubChem BioAssay AID2546 (National Center for Advancing Translational Sciences (NCATS), 2010)
About 11,000 (3.5%) of roughly 310,000 compounds were called active. Inconclusive results (about 8%) are left out. Calls follow the shape of the dose curve; as a rule, active = well fitted inhibition curve with a large enough effect; inconclusive = small, poorly fitted or top-dose-only effect, or effect the other way; inactive = flat fitted curve, though single readings scatter. Shown is part of a subset that was picked to be rich in actives. A call without a number means that no potency is given here.

Experiment: VP16 counterscreen qHTS for inhibitors of ROR gamma transcriptional activity;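 also: Gal4-VP16 expression switched on by copper sulfate through the metallothionein promoter; nearly all actives have a fitted effect of over 50% in size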
Settings: Drosophila S2 Gal4-VP16 UAS-luciferase, luminescence, 20 h; series mostly up to 53.6 µM
Potency is read from the fitted curve at half-maximal effect.

Row | Structure (SMILES) | Potency
1 | CCOC(=O)CC1COCCN1C(=O)c1cc(COc2ccc(F)c(F)c2)on1 (stereo not given) | inactive
2 | Cn1ccnc1SCC(=O)Nc1ccc2c(c1)OCCO2 | inactive
3 | COc1ccc(CNC(=O)Cc2ccc(-c3ccccc3)cc2)cc1OC | inactive
4 | CCc1ccc(NC(=O)N2CCc3ccccc3C2)cc1 | inactive
5 | O=c1[nH]cnc2c1c(-c1ccccc1)cn2-c1ccc(F)cc1 | inactive
6 | COc1cc(OC)c(OC)cc1/C=N/Nc1ncnc2c1[nH]c1ccc(C)cc12 | inactive
7 | CC(=O)c1ccc2c(c1)OCCOCCOc1ccc(C(C)=O)cc1OCCOCCO2 | inactive
8 | O=C(Nc1ccc(S(=O)(=O)Nc2ncccn2)cc1)C12CC3CC(CC(C3)C1)C2 | inactive
9 | CC1CCN(CC(=O)Nc2nccs2)CC1 | inactive
10 | O=C(N/N=C/c1ccccn1)c1cccc(NC(=O)c2ccc(Cl)cc2)c1 | inactive
11 | CCOc1c(Cl)cc(/C=N/O)cc1OC | inactive
12 | COc1ccc(NC(=O)CN2C(=O)COc3ccc(S(=O)(=O)N4CCOCC4)cc32)c(OC)c1 | inactive
13 | CCCCC[C@H]1CN(C2CCCCC2)C(=O)[C@@H]1CC(=O)NCc1ccc(OC)cc1 | inactive
14 | O=C(NC1CCCCC1)c1ccc2c(=O)n(CC3CCCO3)c(=O)[nH]c2c1 (stereo not given) | inactive
15 | COc1ccc(NC(=O)/C(Cl)=C(/Cl)S(=O)Cc2ccc(C)cc2)cn1 (stereo not given) | inactive
16 | C=C(C)CNC(=S)/N=c1\scc(C)n1CC | 8.91 µM (active)
17 | Cc1cc(S(=O)(=O)c2cc3ccc(O)c(C)c3oc2=O)ccc1F | inactive
18 | CC/C(C)=N/Nc1nc2sc3c(c2c(=O)[nH]1)CC(C)(C)OC3 | inactive
19 | Cc1nc2ccccc2n1CC(=O)N/N=C/c1cccnc1 | inactive
20 | C/C(=N\Nc1ncc(Cl)cc1Cl)c1ccc(S(=O)(=O)NCc2ccco2)cc1 | 3.16 µM (active)
21 | Fc1ccccc1/C=C1\CCCC2=C1Nc1ncnn1C2c1ccccc1F (stereo not given) | 3.98 µM (active)
22 | O=C(CCCl)Nc1ccc(S(=O)(=O)NCc2ccco2)cc1 | inactive
23 | CC(=O)Nc1nc2ccccc2n1Cc1ccc(C)cc1 | 2.51 µM (active)
24 | O=C(C1CCN(Cc2ccc(Cl)cc2)CC1)N1CCN(Cc2ccc3c(c2)OCO3)CC1 | inactive

Row | Structure (SMILES) | Potency
25 | COc1ccc(C(=O)N(C)CC(O)c2ccccc2)cc1OC1CCN(C(C)=O)CC1 (stereo not given) | inactive
26 | Cc1ccc(S(=O)(=O)Nc2nc(C)cc(N/N=C/c3ccc(O)cc3)n2)cc1 | inactive
27 | CCOC(=O)CSc1nnc(NC(=O)C2CC(=O)N(c3ccc(F)cc3)C2)s1 (stereo not given) | inactive
28 | O=C(Nc1cccc(S(=O)(=O)N2CCCCC2)c1)c1ccc2c(c1)OCO2 | inactive
29 | O=C(c1ccco1)N1CCN(Cc2cccc(C(F)(F)F)c2)CC1 | inactive
30 | C=CCn1cc(Cl)cc(C(=O)Nc2ccccc2)c1=O | inactive
31 | CCOc1ccc2nc(Nc3nc4ccc(NC(C)=O)cc4s3)sc2c1 | 7.08 µM (active)
32 | CCn1c(/C=C/c2ccc([N+](=O)[O-])o2)nc2ccccc2c1=O | 11.2 µM (active)
33 | C(=N\Nc1ccc2ccccc2n1)/c1ccc2c(c1)OCO2 | 14.1 µM (active)
34 | O=S(=O)(Nc1ccccc1Cl)c1cccc2nsnc12 | inactive
35 | O=C1N=C(N2CCCC2)S/C1=C\c1cccc(Br)c1 | inactive
36 | COc1ccc2oc(C(=O)NCc3ccco3)c(C)c2c1 | inactive
37 | COc1ccc(C2c3[nH]c4ccccc4c3C[C@H]3C(=O)N(CC(C)C)CC(=O)N23)c(OC)c1 (stereo not given in full) | inactive
38 | Cc1cc(Br)ccc1NC(=S)NC1CCCC1 | 5.62 µM (active)
39 | Cn1c(=O)[nH]c(=O)c2c1nc(N1CCN(C(c3ccccc3)c3ccccc3)CC1)n2CCO | inactive
40 | CCOC(=O)c1cnc(Nc2nc3ccccc3o2)nc1CSC(=S)N1CCCCC1 | 1 µM (active)
41 | O=C(O)COc1ccc(/C=N/O)cc1Br | inactive
42 | C#CCN(N(C)c1ncc(C(F)(F)F)cc1Cl)S(=O)(=O)c1ccc2ccccc2c1 | inactive
43 | O=C(Nc1cn(-c2ccccc2)nc1-c1ccccc1)c1ccccc1 | inactive
44 | CC1CCCN(CCCNC(=O)CN2C(=O)COc3ccc(S(=O)(=O)N4CCOCC4)cc32)C1 (stereo not given) | inactive
45 | O=C(NCc1ccc(Cl)cc1)NCc1ccc(Cl)cc1 | inactive
46 | c1ccc2cc3c(NCCN4CCOCC4)ccnc3cc2c1 | 12.6 µM (active)
47 | COC(=O)[C@H](Cc1ccccc1)NC(=O)Nc1ccc(OC)cc1 | inactive
48 | Cc1cc(Cl)ccc1C(=O)C1CCCN(C(=O)c2nonc2C)C1 (stereo not given) | inactive

Row | Structure (SMILES) | Potency
49 | COc1cc2[nH]c(=S)n(CCN3CCCCC3C)c(=O)c2cc1OC (stereo not given) | inactive
50 | CSC(=S)N/N=C/c1c[nH]c2ccccc12 | 0.891 µM (active)
51 | CC(=O)c1cccc(OCc2cc(C(=O)NC(C)Cc3cccnc3)no2)c1 (stereo not given) | inactive
52 | COCCN(CCOC)S(=O)(=O)c1ccc(/C(O)=C(\C#N)c2nc3ccccc3[nH]2)cc1 | inactive
53 | O=C(Cc1csc(Nc2nc(=S)[nH]c3ccccc23)n1)NCCCN1CCN(c2cccc(Cl)c2)CC1 | 7.08 µM (active)
54 | CCOC(=O)N1CCN(C(=O)c2ccc3c(=O)n(CCc4ccc(OC)c(OC)c4)c(=O)[nH]c3c2)CC1 | inactive
55 | Cn1nccc1CNC(=O)c1ccnn1C | inactive
56 | Cc1cccc(NC(=S)NCCN(C2CCCCC2)C2CCCC2)c1 | inactive
57 | CCOC(=O)C1CCCN(CCSc2ccc(C)cc2)C1 (stereo not given) | inactive
58 | O=C(N/C(=C\c1ccc([N+](=O)[O-])cc1)C(=O)N1CCOCC1)c1cccc(Br)c1 | inactive
59 | Cc1ccc(NS(=O)(=O)c2ccc3c(c2)n(C)c(=O)c(=O)n3C)c(C)c1 | inactive
60 | O=C(Nc1nc2c(F)cc(F)cc2s1)C1COc2ccccc2O1 (stereo not given) | inactive
61 | Cc1nonc1NC(=O)c1ccccc1Br | inactive
62 | Cc1cnc(CNc2nc(-c3cccnc3)nc3ccccc23)cn1 | inactive
63 | COc1cc(C(=O)N2CCN(C3CCC(C)CC3)CC2)cc(OC)c1OC (stereo not given) | inactive
64 | O=C(Nc1ccccc1Cl)Nn1cnnc1 | inactive
65 | COc1ccc(CCNC(=S)NC(=O)/C=C/c2ccc(C)cc2)cc1OC | 10 µM (active)
66 | O=C(Nc1cccc(C(F)(F)F)c1)c1cnccn1 | inactive
67 | CC1(C)C(c2cccs2)=[N+]([O-])C2(CCCCC2=O)N1O (stereo not given) | inactive
68 | COc1ccc(/C=C(\C#N)c2c[nH]c3ccccc23)cc1 | inactive
69 | COc1cccc(/C=N/Nc2ccc(Cl)nn2)c1 | inactive
70 | Cc1ccc(CSc2nsc(C)c2C#N)cc1 | inactive
